Laboratory results as given in the supplement of paper PMC8728848.
Shown is part of a subset that was picked to be rich in the strongest signals.

Columns and labels:
Test in all cases: glycan array binding signal (z-score within array); higher = stronger binding
Conditions in all cases: glycan notation: IUPAC condensed, linker removed
[1] = target: Fuc(a1-2)Gal(b1-3)[Fuc(a1-4)]GlcNAc(b1-2)Man(a1-3)[Fuc(a1-2)Gal(b1-3)[Fuc(a1-4)]GlcNAc(b1-2)Man(a1-3)]Man(b1-4)GlcNAc(b1-4)GlcNAc
Outline: (§1)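 Columns mapping to the same glycan were averaged after glycan names were converted to IUPAC-condensed notation. The data come from 3228 arrays in the Consortium for Functional Glycomics database, limited to those with an available protein sequence. Binding is reported as a within-array Z-score averaged across arrays of one protein sequence and across linkers.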

[2] = target: Fuc(a1-2)Gal(b1-3)[Fuc(a1-4)]GlcNAc(b1-2)Man(a1-3)[Fuc(a1-2)Gal(b1-3)[Fuc(a1-4)]GlcNAc(b1-2)Man(a1-6)]Man(b1-4)GlcNAc(b1-4)[Fuc(a1-6)]GlcNAc(b1-4)[Fuc(a1-6)]GlcNAc
Outline: as §1

[3] = target: Fuc(a1-2)Gal(b1-4)GlcNAc(b1-2)Man(a1-3)[Fuc(a1-2)Gal(b1-4)GlcNAc(b1-2)Man(a1-6)]Man(b1-4)GlcNAc(b1-4)[Fuc(a1-6)]GlcNAc
Outline: as §1

[4] = target: Fuc(a1-2)[Gal(a1-3)]Gal(b1-3)GalNAc
Outline: as §1

[5] = target: Fuc(a1-2)[Gal(a1-3)]Gal(b1-3)GlcNAc(b1-3)GalNAc
Outline: as §1

[6] = target: Fuc(a1-2)[Gal(a1-3)]Gal(b1-4)GlcNAc(b1-2)Man(a1-3)[Fuc(a1-2)[Gal(a1-3)]Gal(b1-4)GlcNAc(b1-2)Man(a1-6)]Man(b1-4)GlcNAc(b1-4)[Fuc(a1-6)]GlcNAc
Outline: as §1

[7] = target: Fuc(a1-2)[Gal(a1-3)]Gal(b1-4)GlcNAc(b1-3)[Fuc(a1-2)[Gal(a1-3)]Gal(b1-4)GlcNAc(b1-6)]GalNAc
Outline: as §1

[8] = target: Fuc(a1-2)[Gal(a1-3)]Gal(b1-4)[Fuc(a1-3)]GlcNAc
Outline: as §1

[9] = target: Fuc(a1-2)[Gal(a1-3)]Gal(b1-4)[Fuc(a1-3)]GlcNAc(b1-3)GalNAc
Outline: as §1

[10] = target: Fuc(a1-2)[GalNAc(a1-3)]Gal(b1-3)GalNAc(b1-3)Gal(a1-4)Gal(b1-4)Glc
Outline: as §1

[11] = target: Fuc(a1-3)[Gal(b1-4)]GlcNAc(b1-2)Man
Outline: as §1

Fuc(a1-4)GlcNAc = target: Fuc(a1-4)GlcNAc
Outline: as §1

[12] = target: Gal(a1-3)Gal(b1-4)[Fuc(a1-3)]GlcNAc
Outline: as §1

[13] = target: Gal(a1-3)Gal(b1-4)[Fuc(a1-3)]GlcNAc(b1-2)Man(a1-3)[Gal(a1-3)Gal(b1-4)[Fuc(a1-3)]GlcNAc(b1-2)Man(a1-6)]Man(b1-4)GlcNAc(b1-4)GlcNAc
Outline: as §1

Gal(a1-3)GalNAc = target: Gal(a1-3)GalNAc
Outline: as §1

[14] = target: Gal(a1-4)Gal(b1-4)GlcNAc(b1-2)Man(a1-3)[Gal(a1-4)Gal(b1-4)GlcNAc(b1-2)Man(a1-6)]Man(b1-4)GlcNAc(b1-4)GlcNAc
Outline: as §1

Gal(a1-6)Glc = target: Gal(a1-6)Glc
Outline: as §1

[15] = target: Gal(b1-3)GalNAc(a1-3)[Fuc(a1-2)]Gal(b1-4)Glc
Outline: as §1

Gal(b1-3)GlcNAc(b1-2)Man = target: Gal(b1-3)GlcNAc(b1-2)Man
Outline: as §1

[16] = target: Gal(b1-3)GlcNAc(b1-2)[Gal(b1-3)GlcNAc(b1-6)]Man(a1-6)[Gal(b1-3)GlcNAc(b1-2)Man(a1-3)]Man(b1-4)GlcNAc(b1-4)GlcNAc
Outline: as §1

Gal(b1-4)Gal = target: Gal(b1-4)Gal
Outline: as §1

[17] = target: Gal(b1-4)GalNAc(b1-3)[Fuc(a1-2)]Gal(b1-4)GlcNAc
Outline: as §1

[18] = target: Gal(b1-4)GlcNAc(b1-2)[Gal(b1-4)GlcNAc(b1-4)]Man(a1-3)[Gal(b1-4)GlcNAc(b1-2)[Gal(b1-4)GlcNAc(b1-6)]Man(a1-6)]Man(b1-4)GlcNAc(b1-4)GlcNAc
Outline: as §1

[19] = target: Gal(b1-4)GlcNAc(b1-3)Gal(b1-4)GlcNAc(b1-3)Gal(b1-4)GlcNAc(b1-2)Man(a1-3)[Gal(b1-4)GlcNAc(b1-3)Gal(b1-4)GlcNAc(b1-3)Gal(b1-4)GlcNAc(b1-2)Man(a1-6)]Man(b1-4)GlcNAc(b1-4)[Fuc(a1-6)]GlcNAc
Outline: as §1

[20] = target: Gal(b1-4)GlcNAc(b1-3)Gal(b1-4)GlcNAc(b1-3)[Gal(b1-4)GlcNAc(b1-3)Gal(b1-4)GlcNAc(b1-6)]GalNAc
Outline: as §1

[21] = target: Gal3S(b1-4)[Fuc(a1-3)]Glc6S
Outline: as §1

Gal3S4S(b1-4)GlcNAc = target: Gal3S4S(b1-4)GlcNAc
Outline: as §1

GalNAc(b1-4)Gal(b1-4)Glc = target: GalNAc(b1-4)Gal(b1-4)Glc
Outline: as §1

GalNAc4S6S(b1-4)GlcNAc = target: GalNAc4S6S(b1-4)GlcNAc
Outline: as §1

[22] = target: Glc(a1-6)Glc(a1-6)Glc(a1-6)Glc
Outline: as §1

Glc(b1-4)Glc = target: Glc(b1-4)Glc
Outline: as §1

[23] = target: GlcNAc(a1-4)Gal(b1-4)GlcNAc
Outline: as §1

[24] = target: GlcNAc(b1-2)Gal(b1-3)GalNAc
Outline: as §1

[25] = target: GlcNAc(b1-2)Man(a1-3)[GlcNAc(b1-2)Man(a1-6)]Man(b1-4)GlcNAc(b1-4)GlcNAc
Outline: as §1

[26] = target: GlcNAc(b1-3)Gal(b1-4)GlcNAc(b1-3)Gal(b1-4)GlcNAc(b1-2)[GlcNAc(b1-3)Gal(b1-4)GlcNAc(b1-3)Gal(b1-4)GlcNAc(b1-6)]Man(a1-6)[GlcNAc(b1-3)Gal(b1-4)GlcNAc(b1-3)Gal(b1-4)GlcNAc(b1-2)Man(a1-3)]Man(b1-4)GlcNAc(b1-4)[Fuc(a1-6)]GlcNAc
Outline: as §1

[27] = target: GlcNAc(b1-3)[GlcNAc(b1-6)]GalNAc
Outline: as §1

[28] = target: Man(a1-2)Man(a1-3)[Man(a1-6)]Man(a1-6)[Man(a1-2)Man(a1-3)]Man(b1-4)GlcNAc(b1-4)GlcNAc
Outline: as §1

MurNAc(b1-4)GlcNAc = target: MurNAc(b1-4)GlcNAc
Outline: as §1

Neu5Ac(a2-3)Gal = target: Neu5Ac(a2-3)Gal
Outline: as §1

[29] = target: Neu5Ac(a2-3)Gal(b1-3)GalNAc(b1-4)[Neu5Ac(a2-8)Neu5Ac(a2-3)]Gal(b1-4)Glc
Outline: as §1

[30] = target: Neu5Ac(a2-3)Gal(b1-3)GlcNAc(b1-2)Man(a1-3)[Neu5Ac(a2-3)Gal(b1-3)GlcNAc(b1-2)Man(a1-6)]Man(b1-4)GlcNAc(b1-4)GlcNAc
Outline: as §1

[31] = target: Neu5Ac(a2-3)Gal(b1-3)GlcNAc(b1-3)GalNAc
Outline: as §1

[32] = target: Neu5Ac(a2-3)Gal(b1-3)[Fuc(a1-4)]GlcNAc(b1-3)Gal(b1-4)[Fuc(a1-3)]GlcNAc
Outline: as §1

Neu5Ac(a2-3)Gal(b1-4)Glc = target: Neu5Ac(a2-3)Gal(b1-4)Glc
Outline: as §1

[33] = target: Neu5Ac(a2-3)Gal(b1-4)GlcNAc(b1-3)Gal(b1-4)GlcNAc(b1-3)[Neu5Ac(a2-3)Gal(b1-4)GlcNAc(b1-3)Gal(b1-4)GlcNAc(b1-6)]GalNAc
Outline: as §1

[34] = target: Neu5Ac(a2-3)Gal(b1-4)[Fuc(a1-3)]GlcNAc(b1-3)Gal(b1-4)[Fuc(a1-3)]GlcNAc(b1-3)Gal(b1-4)[Fuc(a1-3)]GlcNAc
Outline: as §1

[35] = target: Neu5Ac(a2-3)Gal6S(b1-4)GlcNAc
Outline: as §1

[36] = target: Neu5Ac(a2-3)[GalNAc(b1-4)]Gal(b1-4)Glc
Outline: as §1

[37] = target: Neu5Ac(a2-3)[GalNAc(b1-4)]Gal(b1-4)GlcNAc(b1-3)GalNAc
Outline: as §1

[38] = target: Neu5Ac(a2-6)Gal(b1-4)GlcNAc(b1-2)Man(a1-3)Man(b1-4)GlcNAc(b1-4)GlcNAc
Outline: as §1

Neu5Ac(a2-6)GalNAc = target: Neu5Ac(a2-6)GalNAc
Outline: as §1

[39] = target: Neu5Ac(a2-8)Neu5Ac(a2-3)Gal(b1-3)GalNAc(b1-4)[Neu5Ac(a2-8)Neu5Ac(a2-3)]Gal(b1-4)Glc
Outline: as §1

[40] = target: Neu5Gc(a2-3)Gal(b1-3)[Fuc(a1-4)]GlcNAc
Outline: as §1

B1: Siglec-E (Mus musculus), Q91Y57 (protein)
chain: MLLLLLLLLLWGIKGVEGQNPQEVFTLNVERKVVVQEGLCVLVPCNFSYLKKRLTDWTDSDPVHGFWYREGTDRRKDSIVATNNPIRKAVKETRNRFFLLGDPWRNDCSLNIREIRKKDAGLYFFRLERGKTKYNYMWDKMTLVVTALTNTPQILLPETLEAGHPSNLTCSVPWDCGWTAPPIFSWTGTSVSFLSTNTTGSSVLTITPQPQDHGTNLTCQVTLPGTNVSTRMTTRLNVSYAPKNLTVTIYQGADSVSTILKNGSSLPISEGQSLRLICSTDSYPPANLSWSWDNLTLCPSKLSKPGLLELFPVHLKHGGVYTCQAQHALGSQHISLSLSPQSSATLSEMMMGTFVGSGVTALLFLSVCILLLAVRSYRRKPARPAVVAPHPDALKVSVSQNPLVESQADDSSEPLPSILEAAPSSTEEEIHYATLSFHEMKPMNLWGQQDTTTEYSEIKFPQRTAWP
[1]
  glycan array binding signal (z-score): 3.48
[2]
  glycan array binding signal (z-score): 0.284
[3]
  glycan array binding signal (z-score): 3.46
[4]
  glycan array binding signal (z-score): 0.178
[5]
  glycan array binding signal (z-score): 5.32
[6]
  glycan array binding signal (z-score): 3.5
[7]
  glycan array binding signal (z-score): 5.58
[8]
  glycan array binding signal (z-score): 0.611
[9]
  glycan array binding signal (z-score): -0.176
[10]
  glycan array binding signal (z-score): -0.363
[11]
  glycan array binding signal (z-score): -0.35
Fuc(a1-4)GlcNAc
  glycan array binding signal (z-score): 4.01
[12]
  glycan array binding signal (z-score): -0.381
[13]
  glycan array binding signal (z-score): 6.54
Gal(a1-3)GalNAc
  glycan array binding signal (z-score): -0.309
[14]
  glycan array binding signal (z-score): 4.23
Gal(a1-6)Glc
  glycan array binding signal (z-score): 0.863
[15]
  glycan array binding signal (z-score): -0.496
Gal(b1-3)GlcNAc(b1-2)Man
  glycan array binding signal (z-score): -0.592
[16]
  glycan array binding signal (z-score): 1.66
Gal(b1-4)Gal
  glycan array binding signal (z-score): 3.25
[17]
  glycan array binding signal (z-score): -0.625
[18]
  glycan array binding signal (z-score): -0.667
[19]
  glycan array binding signal (z-score): -0.527
[20]
  glycan array binding signal (z-score): -0.06
[21]
  glycan array binding signal (z-score): 0.707
Gal3S4S(b1-4)GlcNAc
  glycan array binding signal (z-score): -0.239
GalNAc(b1-4)Gal(b1-4)Glc
  glycan array binding signal (z-score): 4.05
GalNAc4S6S(b1-4)GlcNAc
  glycan array binding signal (z-score): -0.147
[22]
  glycan array binding signal (z-score): 1.1
Glc(b1-4)Glc
  glycan array binding signal (z-score): -0.196
[23]
  glycan array binding signal (z-score): -0.41
[24]
  glycan array binding signal (z-score): -0.364
[25]
  glycan array binding signal (z-score): -0.12
[26]
  glycan array binding signal (z-score): -0.336
[27]
  glycan array binding signal (z-score): -0.05
[28]
  glycan array binding signal (z-score): -0.61
MurNAc(b1-4)GlcNAc
  glycan array binding signal (z-score): -0.464
Neu5Ac(a2-3)Gal
  glycan array binding signal (z-score): -0.19
[29]
  glycan array binding signal (z-score): 0.68
[30]
  glycan array binding signal (z-score): 6.41
[31]
  glycan array binding signal (z-score): -0.226
[32]
  glycan array binding signal (z-score): -0.475
Neu5Ac(a2-3)Gal(b1-4)Glc
  glycan array binding signal (z-score): 3.95
[33]
  glycan array binding signal (z-score): -0.335
[34]
  glycan array binding signal (z-score): -0.568
[35]
  glycan array binding signal (z-score): -0.532
[36]
  glycan array binding signal (z-score): -0.34
[37]
  glycan array binding signal (z-score): -0.355
[38]
  glycan array binding signal (z-score): -0.181
Neu5Ac(a2-6)GalNAc
  glycan array binding signal (z-score): -0.32
[39]
  glycan array binding signal (z-score): 0.342
[40]
  glycan array binding signal (z-score): 0.48
